Compounds without any hit were thinned out: in the full panel of roughly 83,000, 20% have a hit.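 Method: cells in 96-well plates; compound added at one concentration; 48 h incubation; percent growth measured; values under 10 scored active.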 The source made the active and inactive calls.
How the values were obtained:
Experiment in all cases: NCI-60 one-dose screen, 48 h (100 = growth as untreated, 0 = no growth, -100 = all killed)
DU-145 prostate = tested on: DU-145 prostate
K-562 leukemia = tested on: K-562 leukemia
MALME-3M melanoma = tested on: MALME-3M melanoma
MDA-MB-231 breast = tested on: MDA-MB-231 breast
RXF 393 renal = tested on: RXF 393 renal
SF-268 CNS = tested on: SF-268 CNS
SF-295 CNS = tested on: SF-295 CNS
SF-539 CNS = tested on: SF-539 CNS
UACC-257 melanoma = tested on: UACC-257 melanoma
M14 melanoma = tested on: M14 melanoma

Measured: growth

CC(=O)/C=C/c1ccc(OCc2ccc(C(C)(C)C)cc2)cc1
inactive: DU-145 prostate; 10 µM 89% | DU-145 prostate; 100 µM 61% | K-562 leukemia; 10 µM 39.1% | K-562 leukemia; 100 µM 13.4% | MALME-3M melanoma; 10 µM 86.4% | MALME-3M melanoma; 100 µM 29% | MDA-MB-231 breast; 10 µM 84.2% | RXF 393 renal; 10 µM 94.6% | SF-268 CNS; 10 µM 94.2% | SF-268 CNS; 100 µM 42.3% | SF-295 CNS; 10 µM 69.6% | SF-295 CNS; 100 µM 27.2% | SF-539 CNS; 10 µM 78.4% | SF-539 CNS; 100 µM 34.1% | UACC-257 melanoma; 10 µM 70.6% | M14 melanoma; 10 µM 67% | M14 melanoma; 100 µM 10.5%
active: MDA-MB-231 breast; 100 µM -39.2% | RXF 393 renal; 100 µM 1.8% | UACC-257 melanoma; 100 µM 2.75%

CCN(Cc1ccccc1)c1ccc(/C=C2\COc3ccccc3C2=O)cc1
inactive: DU-145 prostate; 10 µM 101% | DU-145 prostate; 100 µM 47.8% | K-562 leukemia; 10 µM 78.4% | MALME-3M melanoma; 10 µM 99.1% | MALME-3M melanoma; 100 µM 54.5% | MDA-MB-231 breast; 10 µM 101% | MDA-MB-231 breast; 100 µM 43% | RXF 393 renal; 10 µM 109% | RXF 393 renal; 100 µM 37.3% | SF-268 CNS; 10 µM 101% | SF-268 CNS; 100 µM 54.7% | SF-295 CNS; 10 µM 94.4% | SF-295 CNS; 100 µM 54.4% | SF-539 CNS; 10 µM 97.3% | SF-539 CNS; 100 µM 61.1% | UACC-257 melanoma; 10 µM 92.6% | UACC-257 melanoma; 100 µM 42.8% | M14 melanoma; 10 µM 97.4% | M14 melanoma; 100 µM 28.9%
active: K-562 leukemia; 100 µM 6.4%

O=C(Nc1ncc(Cc2cccc(C(F)(F)F)c2)s1)c1ccc2c(c1)OCCO2
active: K-562 leukemia; 10 µM unless noted 8.17% | SF-295 CNS; 10 µM unless noted 8.97% | SF-539 CNS; 10 µM unless noted -0.654%
inactive: DU-145 prostate; 10 µM unless noted 15.1% | MALME-3M melanoma; 10 µM unless noted 50.1% | MDA-MB-231 breast; 10 µM unless noted 30.2% | RXF 393 renal; 10 µM unless noted 19.6% | SF-268 CNS; 10 µM unless noted 38.3% | UACC-257 melanoma; 10 µM unless noted 45.5% | M14 melanoma; 10 µM unless noted 21.6%

C#CCOCC1CN(C)C(=O)O1 (stereo not drawn)
inactive: DU-145 prostate; 10 µM unless noted 107% | K-562 leukemia; 10 µM unless noted 101% | MALME-3M melanoma; 10 µM unless noted 110% | MDA-MB-231 breast; 10 µM unless noted 110% | RXF 393 renal; 10 µM unless noted 131% | SF-268 CNS; 10 µM unless noted 113% | SF-295 CNS; 10 µM unless noted 105% | SF-539 CNS; 10 µM unless noted 102% | UACC-257 melanoma; 10 µM unless noted 104% | M14 melanoma; 10 µM unless noted 107%

COc1ccc(-c2nnc3n(C)c(=O)c4ccccc4n23)cc1O
active: K-562 leukemia; 10 µM unless noted 9.1% | RXF 393 renal; 10 µM unless noted -11.7% | SF-539 CNS; 10 µM unless noted -3.83% | M14 melanoma; 10 µM unless noted 3.13%
inactive: DU-145 prostate; 10 µM unless noted 27.1% | MALME-3M melanoma; 10 µM unless noted 70.8% | MDA-MB-231 breast; 10 µM unless noted 36.4% | SF-268 CNS; 10 µM unless noted 54.1% | SF-295 CNS; 10 µM unless noted 11.6% | UACC-257 melanoma; 10 µM unless noted 49.8%

O=S(=O)(Nc1ccc(F)cc1)c1ccc(-c2cnc(C3CC3)o2)cc1
inactive: DU-145 prostate; 10 µM unless noted 34% | K-562 leukemia; 10 µM unless noted 11.9% | MALME-3M melanoma; 10 µM unless noted 46% | MDA-MB-231 breast; 10 µM unless noted 49.7% | RXF 393 renal; 10 µM unless noted 25.9% | SF-268 CNS; 10 µM unless noted 45.5% | SF-295 CNS; 10 µM unless noted 30.2% | SF-539 CNS; 10 µM unless noted 19.4% | UACC-257 melanoma; 10 µM unless noted 43.4% | M14 melanoma; 10 µM unless noted 12.2%

CN(C)CCNc1ncc(F)c(-c2cnc3cc(-c4cnn(C)c4)ccn23)n1
inactive: DU-145 prostate; 0.005 µM 107% | DU-145 prostate; 30 µM 27.5% | K-562 leukemia; 0.005 µM 102% | K-562 leukemia; 30 µM 41.6% | MALME-3M melanoma; 0.005 µM 99.7% | MALME-3M melanoma; 30 µM 53.5% | MDA-MB-231 breast; 0.005 µM 98.4% | MDA-MB-231 breast; 30 µM 54.3% | RXF 393 renal; 10 µM unless noted 110% [0.005 µM] | SF-268 CNS; 0.005 µM 100% | SF-268 CNS; 30 µM 57.7% | SF-295 CNS; 0.005 µM 102% | SF-295 CNS; 30 µM 70.8% | SF-539 CNS; 0.005 µM 97.2% | SF-539 CNS; 30 µM 46.3% | UACC-257 melanoma; 0.005 µM 100% | UACC-257 melanoma; 30 µM 93.5% | M14 melanoma; 10 µM unless noted 107% [0.005 µM]

O=C(c1ccc(Nc2nccc(NCCCNc3ccnc4cc(Cl)ccc34)n2)cc1)N1CCCCC1
inactive: DU-145 prostate; 10 µM unless noted 39.1% | K-562 leukemia; 10 µM unless noted 18.8% | MALME-3M melanoma; 10 µM unless noted 17.2% | MDA-MB-231 breast; 10 µM unless noted 36.2% | RXF 393 renal; 10 µM unless noted 61% | SF-268 CNS; 10 µM unless noted 36.5% | SF-295 CNS; 10 µM unless noted 37.2% | SF-539 CNS; 10 µM unless noted 35.5% | UACC-257 melanoma; 10 µM unless noted 36.7% | M14 melanoma; 10 µM unless noted 35%

COc1ccc(C(=O)/C=C/c2ccc(OCc3cccc(C(F)(F)F)c3)c(OC)c2)cc1OC
inactive: DU-145 prostate; 10 µM 72.7% | DU-145 prostate; 100 µM 19.4% | K-562 leukemia; 10 µM 39.1% | K-562 leukemia; 100 µM 12.2% | MALME-3M melanoma; 10 µM 97.7% | MALME-3M melanoma; 100 µM 23.5% | MDA-MB-231 breast; 10 µM 79.9% | RXF 393 renal; 10 µM 97.7% | SF-268 CNS; 10 µM 86.4% | SF-268 CNS; 100 µM 14.6% | SF-295 CNS; 10 µM 98.2% | SF-295 CNS; 100 µM 21.7% | SF-539 CNS; 10 µM 103% | SF-539 CNS; 100 µM 12% | UACC-257 melanoma; 10 µM 93.9% | UACC-257 melanoma; 100 µM 28.7% | M14 melanoma; 10 µM 85.3% | M14 melanoma; 100 µM 35.4%
active: MDA-MB-231 breast; 100 µM -12.9% | RXF 393 renal; 100 µM -13%
